AMPAR-TARP mod = GluA2-stargazin AMPA receptor complex modulation; O88602+P19491; HEK293 GluA2+stargazin, membrane potential dye (FDSS), glutamate EC50; hits were called plate by plate, in both directions; calls only at 30 µM; 40,000 compounds, 3.5% hits;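 active means any of four per-well response measures lying three or more SD from its plate-wide compound average, in either direction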
GIRK2 act = Activates human GIRK2-containing potassium channels. P48051. HEK293 GIRK2/NPY4 cells, thallium flux fluorescence. activation (% efficacy), % for hits at 37.5 µM. 34,000 tested, under 10 active. AID 1259324;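 active means primary screen hit, no activity in plain HEK293 cells, and in GIRK2-only cells above 5% efficacy rising with concentration; inactive means the rest, including fluorescent compounds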;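 further: efficacy is normalized control-subtracted fluorescence 15 s after thallium addition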
Target sequence (P48051 whole entry, looked up): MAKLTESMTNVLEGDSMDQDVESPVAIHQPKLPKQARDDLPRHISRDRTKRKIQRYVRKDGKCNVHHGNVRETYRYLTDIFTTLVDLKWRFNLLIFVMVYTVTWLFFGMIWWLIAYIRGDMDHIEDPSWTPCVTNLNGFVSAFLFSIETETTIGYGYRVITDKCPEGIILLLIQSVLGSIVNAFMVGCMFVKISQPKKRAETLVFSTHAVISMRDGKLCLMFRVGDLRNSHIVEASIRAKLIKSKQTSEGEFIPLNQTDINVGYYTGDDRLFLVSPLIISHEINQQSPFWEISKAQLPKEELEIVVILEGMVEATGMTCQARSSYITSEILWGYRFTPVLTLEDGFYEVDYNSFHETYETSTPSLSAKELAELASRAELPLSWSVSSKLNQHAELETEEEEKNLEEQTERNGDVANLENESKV
Large screens that a line does not name were inactive; ! = not active in a repeat. This excerpt belongs to a sample that is enriched for hits.

N#Cc1nc(-c2ccc(S(=O)(=O)N3CCCCCC3)cc2)oc1NCCN1CCOCC1	none
CCOc1ccc(S(=O)(=O)NCC2CCN(C(=O)c3cccn(C)c3=O)CC2)cc1C	none
CS(=O)(=O)N1CCC(C(=O)N(Cc2ccsc2)Cc2ccccn2)CC1	none (no result: AMPAR-TARP mod)
COCCn1c(C(=O)Nc2ccccc2)cc2c(=O)n(C)c(=O)n(C)c21	none
CCNC(=O)C1Cc2ccccc2N1C(=O)/C=C\c1ccc2c(c1)OCO2 (stereo not given)	none
NC(=O)CSc1nc(-c2ccccc2)c(NC(=O)c2ccccc2)s1	none
COc1cn(CC(=O)Nc2ccc(C(N)=O)cc2)c(CSc2nnnn2C)cc1=O	none
O=C(Cc1ccc(NS(=O)(=O)CCc2ccccc2)cc1)NC1CC1	none
CC(=O)CC1(O)C(=O)N(CCOc2ccc(C(C)(C)C)cc2)c2ccccc21 (stereo not given)	AMPAR-TARP mod active!
CN1CCN(NC(=O)C(=O)Nc2ccc(F)c(Cl)c2)CC1	none
Cc1ccc(C)c(S(=O)(=O)Nc2ccc3c(c2)N(S(=O)(=O)c2ccccc2)CCC3)c1	none (no result: GIRK2 act)
COc1ccc(S(=O)(=O)NCC(O)c2ccsc2)c(C)c1 (stereo not given)	none
COc1ccccc1NC(=O)NCC(C)(O)c1ccc2c(c1)OCO2 (stereo not given)	none
CC(C)CCn1c(C2CC(=O)N(Cc3ccccc3)C2)nc2ccccc21 (stereo not given)	AMPAR-TARP mod active (no result: GIRK2 act)
O=S(=O)(Nc1ccc(Br)cc1)N1CCOCC1	none (no result: GIRK2 act)
Cc1c(Cl)cccc1NC(=O)c1ccc(=O)n(Cc2cccc([N+](=O)[O-])c2)c1	none
COc1ccc(-c2nnc3ccc(OCCNC(=O)c4cccs4)nn23)cc1OC	none
Cc1cccc(-n2ncc3c(=O)[nH]c(-n4nc(C)cc4NC(=O)C4CC4)nc32)c1	none
COc1ccc(-c2ccc(=O)n(CCNS(=O)(=O)c3ccc4c(c3)CCCC4)n2)cc1	none (no result: GIRK2 act)
COc1ccc(-c2ccc(=O)n(CCNC(=O)Nc3ccc(F)cc3)n2)cc1	none
Cc1ccc(S(=O)(=O)NCC(O)c2ccc(C(F)(F)F)cc2)s1 (stereo not given)	none
COc1ccc(OC)c2sc(N(CCN3CCOCC3)C(=O)CCc3ccccc3)nc12	none (no result: GIRK2 act)
COc1ccc(S(=O)(=O)NCC(O)c2ccc(C(F)(F)F)cc2)c(C)c1 (stereo not given)	AMPAR-TARP mod active
COc1cccc(N2CC(c3nc4ccccc4n3Cc3ccccc3)CC2=O)c1 (stereo not given)	none (no result: GIRK2 act)
COc1ccc(C(=O)Nn2cnc3c(cnn3C(C)(C)C)c2=O)c(OC)c1	none
O=C(O)CCN1CCN(Cc2ccc(Cl)cc2)CC1	AMPAR-TARP mod active
CC(C)n1ccc(C(=O)N(Cc2ccccn2)c2nc3c(Cl)cccc3s2)n1	AMPAR-TARP mod active
O=S(=O)(NCCCN1CCOCC1)c1cccc2cnccc12	none
CCOC(=O)c1ccc(Nc2cc(C)nc(-n3cc([N+](=O)[O-])cn3)n2)cc1	none
COC(=O)C(C)n1c(C)cn2c3c(=O)n(C)c(=O)n(C)c3nc12 (stereo not given)	AMPAR-TARP mod active
CCc1ccc(C(=O)c2cn(CC(=O)Nc3ccc4c(c3)OCCO4)c3ccc(Cl)cc3c2=O)cc1	none (no result: GIRK2 act)
CCN(CCc1ccncc1)S(=O)(=O)c1ccc(N2C(=O)CCS2(=O)=O)cc1C	none
CCOc1ccc2ccccc2c1C(=O)NCCOc1ccccc1	AMPAR-TARP mod active
Cc1cc(NC(=O)CSc2nc(=O)n(N3CCN(C)CC3)c3c2CCC3)no1	AMPAR-TARP mod active
COc1ccc(Cc2nc3ccccc3n2CC(=O)N2CCCCCC2)cc1OC	none
Cc1nc(NC(=O)c2ccc(S(=O)(=O)N(C)Cc3ccccc3)cc2)sc1C	none
CCOc1ccc2ccccc2c1C(=O)NCC(c1cccs1)N(C)C (stereo not given)	AMPAR-TARP mod active
O=S(=O)(NCC(O)c1ccc(C(F)(F)F)cc1)c1ccc(F)c(Cl)c1 (stereo not given)	AMPAR-TARP mod active
O=C(C1CN(c2nc3c(F)cccc3s2)C1)N1CCc2ccccc21	none
O=C(CSCc1ccccc1)NCCc1csc(-c2ccc(F)cc2)n1	none
COc1ccc(-c2nnc3ccc(OCCNC(=O)c4ccccc4Cl)nn23)cc1	none
O=S(=O)(Cc1ccc(Cl)cc1)NCC(c1ccco1)N1CCOCC1 (stereo not given)	AMPAR-TARP mod active
COc1ccc(NC(=O)c2ccccc2NS(=O)(=O)c2ccc(Cl)cc2)c([N+](=O)[O-])c1	none
Cn1nc(NC(=O)c2ccc(F)c(F)c2)c2c1NC(=O)CC2c1ccccc1 (stereo not given)	none
COc1ccc(S(=O)(=O)N2CCCCC2CC(=O)NCCCc2ccccc2)cc1 (stereo not given)	none (no result: GIRK2 act)
COc1ccccc1NC(=O)N1CCC(CNS(=O)(=O)c2cc(F)ccc2F)CC1	none
O=C(NCc1ccsc1)c1ccc(Br)o1	none
CCOC(=O)C1=C(C)NC(=O)NC1c1cccc2ccccc12 (stereo not given)	none (no result: GIRK2 act)
COC(=O)c1sccc1S(=O)(=O)N(CC(=O)Nc1cccc(OC)c1)c1ccc(Cl)cc1	AMPAR-TARP mod active
O=C(c1cccc(-n2cnnn2)c1)N1CCN(CCn2ncccc2=O)CC1	none (no result: AMPAR-TARP mod)
Cc1ccc(OCC(=O)NCC(c2cccc3ccccc23)N2CCOCC2)cc1 (stereo not given)	none
Cc1ccc(S(=O)(=O)N2CCC(C(=O)Nc3ccc4c(c3)C(=O)NC4=O)CC2)cc1	none
CCCc1cc(=O)n(CC(=O)Nc2nc3ccc(C)cc3s2)cn1	none
O=c1nc(SCc2cccc([N+](=O)[O-])c2)c2c(n1CC1CCCO1)CCC2 (stereo not given)	none
O=C(CCCc1ccccc1)N1CCN(c2nccn2-c2cccc(Cl)c2)CC1	AMPAR-TARP mod active
O=C(NCCOc1ccc(F)cc1)c1c(F)cccc1Cl	AMPAR-TARP mod active
C=CCn1c(N2CCN(CC(N)=O)CC2)nc2c1c(=O)[nH]c(=O)n2C	none (no result: GIRK2 act)
Cc1ccc(-n2nc3c(c2-n2cccc2)CN(C(=O)c2cnccn2)C3)cc1C	GIRK2 act 100%
Cc1cccc2[nH]c(SCC(=O)N(c3ccccc3)C(C)C)nc12	none
COc1ccc(Cl)cc1S(=O)(=O)NCC1CCN(C(=O)Nc2ccc(F)cc2)CC1	AMPAR-TARP mod active
COc1ccc(S(=O)(=O)Nc2nc(CCC(=O)Nc3nnc(C)s3)cs2)cc1	AMPAR-TARP mod active
Cc1ccc(-c2cc(C(F)F)n3ncc(C(=O)N4CCC(C)CC4)c3n2)cc1	AMPAR-TARP mod active (no result: GIRK2 act)
CN(C1CCCC1)S(=O)(=O)c1ccc(C(=O)Nc2ncnc3sccc23)cc1	none (no result: GIRK2 act)
COc1cccc(CCNC(=O)Cc2c(C)[nH]c(=O)[nH]c2=O)c1	none
Cc1ccc(OCCn2c(CN(C)C(=O)c3ccco3)nc3ccccc32)c(C)c1	none (no result: AMPAR-TARP mod)
CCOc1ccc(S(=O)(=O)NCC2CCN(C3CCCC3)CC2)cc1C	AMPAR-TARP mod active
CC(=O)N1CCc2c(sc3nc(SCc4ccc([N+](=O)[O-])cc4)n(Cc4ccco4)c(=O)c23)C1	none (no result: GIRK2 act)
COc1cc(NC(=O)c2nnn(-c3cc(Cl)ccc3OC)c2C)cc(OC)c1	none
COc1ccc(C(CNC(=O)C(=O)Nc2ccccc2[N+](=O)[O-])N2CCOCC2)cc1 (stereo not given)	none (no result: AMPAR-TARP mod)
Cn1nnc2c(=O)n(CC(=O)N3CCCC3)cnc21	none
N#Cc1ccc(C(=O)N(Cc2ccncc2)c2nc3c(F)cccc3s2)cc1	AMPAR-TARP mod active
COc1ccccc1CCNC(=O)CC1CCCCN1S(=O)(=O)c1ccc(C)cc1 (stereo not given)	AMPAR-TARP mod active (no result: GIRK2 act)
